Assay results published in the OligoGym collection.

Biological target: SLC25A3
Assay: pooled miR-30 sensor sort-seq; sequence = guide strand
Details: shRNA
Note: reference of the scale not given here.

Point of comparison: TAAGTGTAACTGAGAATCCGTT, sensor-assay potency score (higher = more potent) -0.605. Against it:
- TTTTCTTTATTCAACACAGATA — lower, -1.15
- TTGCACAAAAGACTCCAGCTAT — higher, 0.0495
- TAAATCTGAAACTCTTGCCTTA — higher, 0.121

Biological target: SLC25A41
Assay: as above
Details: shRNA

Point of comparison: TAGACCTGCATGTACACCTTGG, sensor-assay potency score (higher = more potent) -0.353. Against it:
- TAGAGCAAGTGTTCTGAGGTTC — higher, 0.286
- ATACTCAGGAGCAATCTTGAGC — lower, -0.858
- TATTCCACAGAAGTAATTCTTG — higher, -0.218
- TAGACAGCCAGGTCGGTGCAGG — lower, -0.911
- TACACCACATAGCTGATGCCAC — lower, -0.548
- TCTCGCTGCAAGATCTGCCTGG — lower, -0.421
- TTCAAGGTTGTTGTCATGCATG — lower, -1.11
- TCCTGTGTCCAGTACCTGCTGT — lower, -0.625
- TTGGTGAAGTTCGTCTTGGAGG — lower, -1.22
- TGCATGTACACCTTGGCTCTGT — higher, -0.291
- TTGCACTGCTCGAATACGGAGA — lower, -0.376
